66 compounds from PubChem BioAssay AID778 (Sanford-Burnham Center for Chemical Genomics, 2007) can be followed below.

In all, about 96,000 compounds went through this assay and about 20,000 (21%) were called active.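 Rule for the calls: active = CYP2C19 inhibition above a set limit at 5 µM in the primary screen (cut at about 50% in these data); inactive = the rest.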 The list is a sample of the results.

The target in this experiment is Cytochrome P450 2C19 (Homo sapiens) (UniProt P33261). As to the kind of experiment: blockers of cytochrome P450 2C19 activity – biochemical, luminescence, ADME assay, primary screen (AID 778).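 Note: plate controls were negative control wells for no effect and 2.5 mM tranylcypromine positive control for full effect.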 The settings on record: CYP2C19 Supersomes, luciferin-H EGE luminescence, 30 min; at 5 µM; active compounds read high.
Chain of Cytochrome P450 2C19 (Homo sapiens) (P33261 whole entry, looked up): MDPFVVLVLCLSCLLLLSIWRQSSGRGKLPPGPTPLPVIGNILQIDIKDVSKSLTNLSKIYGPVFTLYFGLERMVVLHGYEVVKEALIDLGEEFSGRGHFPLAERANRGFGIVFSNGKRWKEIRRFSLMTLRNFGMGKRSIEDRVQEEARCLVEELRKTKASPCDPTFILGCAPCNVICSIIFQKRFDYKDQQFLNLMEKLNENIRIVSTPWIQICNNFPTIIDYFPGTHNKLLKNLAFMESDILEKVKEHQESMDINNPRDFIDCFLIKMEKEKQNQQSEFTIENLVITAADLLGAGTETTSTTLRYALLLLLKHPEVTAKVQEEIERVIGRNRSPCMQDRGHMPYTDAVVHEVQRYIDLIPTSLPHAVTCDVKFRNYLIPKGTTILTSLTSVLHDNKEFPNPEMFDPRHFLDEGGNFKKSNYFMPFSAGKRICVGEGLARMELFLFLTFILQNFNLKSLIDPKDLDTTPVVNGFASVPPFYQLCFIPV
Turning to `CCOC(=O)c1[nH]c2ccc(OC)cc2c1NC(=O)N1CCOCC1`, the inhibition (in general, the change of the read-out against control, counted positive when it falls) is 2.7% (inactive).
Under `O=C1c2ccccc2C2=Nc3ccccc3SC(c3ccccc3F)C12` (stereo unspecified) stands 8% (inactive); under `O=C(CSc1nnc(-c2cccs2)n1Cc1ccccc1)N1CCc2ccccc2C1`, 31.9% (inactive); under `CN(CCCC(=O)Nc1nccs1)S(=O)(=O)c1ccc(Cl)cc1`, 51% (active).
Under `CCOc1ccc(NC(=O)N2CCN(CC)CC2)cc1` stands -6.1% (inactive); under `CS(=O)(=O)Nc1cccc(C2=NN(S(=O)(=O)c3ccccc3)C(c3cccs3)C2)c1` (stereo unspecified), 72.2% (active); under `O=C(c1ccc2c(c1)OCCO2)C1CCN(S(=O)(=O)c2cccc(F)c2)CC1`, 35.4% (inactive).
As for `O=C(NCCCCCCNC(=O)NCc1ccco1)NCc1ccco1`, the inhibition is -12.7% (inactive).
Consider `O=C(O)CCC(=O)NCc1ccc(C(=O)O)cc1`, for which the inhibition is 3.2% (inactive).
Under `Cc1ccccc1OCc1nnc(SCC(=O)N2c3ccccc3Sc3ccc(Cl)cc32)o1` stands 12% (inactive); under `COC(=O)C1=C(Nc2ccc(OC)cc2)C=C(C)C(C(=O)OC)C1c1ccc(C)cc1` (stereo unspecified), 33.3% (inactive).
As for `COc1ccccc1NC(=O)CC(NCCN(C)C)C(=O)O` (stereo unspecified), the inhibition was -1.5% (inactive).
Under `COc1ccc(CCNC(=O)c2cc(-c3ccc4c(c3)OCO4)on2)cc1OC` stands -2.7% (inactive).
As for `Cc1cccc(CCNS(=O)(=O)c2ccc(S(=O)(=O)NC3CCCC3)cc2)c1`, the inhibition is 67.1% (active).
Turning to `Cc1cc(-c2cccs2)nc(-n2cccc2)n1`, the inhibition is 4.9% (inactive).
For `COc1ccccc1CNS(=O)(=O)c1ccc(C)cc1` the value was 92.5% (active); for `c1ccc(CSc2ncnc3c2sc2nc(N4CCOCC4)c4c(c23)CCCC4)cc1`, 4% (inactive).
Consider `O=C(CN1CCSCC1)N/N=C/c1ccc(F)cc1F`, for which the inhibition is 3.1% (inactive).
For `Cc1ccc(NS(=O)(=O)c2c(C)[nH]c(=O)[nH]c2=O)cc1C` the value was 1.6% (inactive).
For `CC(Sc1nnc(Cc2ccc([N+](=O)[O-])cc2)o1)C(N)=O` (stereo unspecified) the value was 16.6% (inactive).
Under `O=C(Nc1ccc(Cl)cc1)N1CCc2[nH]c3ccccc3c2C1` stands 13.4% (inactive); under `Cc1cc(C(=O)OCC(=O)NCc2ccco2)c(C)n1-c1ccccc1`, 71.8% (active).
Turning to `O=[N+]([O-])c1ccc(N2CCN(S(=O)(=O)c3ccc4ccccc4c3)CC2)cc1NCc1ccco1`, the inhibition is 19.1% (inactive).
For `O=C1OC(c2ccc(Cl)cc2)=N/C1=C\c1cccnc1` the value was 33.1% (inactive); for `O=C(NCc1ccc(Cl)cc1)c1cc(=O)nc2sc(-c3ccccc3)nn12`, 4.6% (inactive); for `COc1ccccc1N(C(=O)Cn1nnc2ccccc21)C(C(=O)NCc1ccco1)c1ccc(C)o1` (stereo unspecified), 68% (active).
For `COc1ccccc1C1/C(=C(/O)c2ccc(OC(C)C)cc2)C(=O)C(=O)N1c1cc(C)on1` (stereo unspecified) the value was -7.6% (inactive).
For `CC1CCCC(C)N1CCCNC(=O)c1cc2c(=O)n(C)c3ccccc3c2n1C` (stereo unspecified) the value was -9.2% (inactive); for `COc1ccc2occ(C(=O)c3ccc(N=C(C)N(C)C)cc3)c2c1`, 30.2% (inactive).
Regarding `CCOC(=O)N1CCN(C(=O)c2nn(-c3ccc(C)cc3)c(=O)c3c2c2ccccc2n3C)CC1`, the inhibition is -2.9% (inactive).
For `CCOc1cc(C)c(Cl)cc1S(=O)(=O)n1nnc2ccccc21` the value was 66.1% (active); for `CNC(=O)CSc1nnnn1-c1ccc(C)cc1C`, 49.1% (inactive).
Consider `CCCC(NC(=O)c1ccccc1)c1nc2ccccc2n1Cc1ccc(C(=O)OC)o1` (stereo unspecified), for which the inhibition was 2.7% (inactive).
For `O=P(O)(CP(=O)(c1ccccc1)c1ccccc1)c1ccccc1O` the value was 22.6% (inactive).
For `CCOc1ccc(-c2c(C)n([O-])c3c([n+]2=O)CCCC3)cc1` the value was 9.2% (inactive).
Under `COc1cc(/C=N\NC(=O)CNC(=O)c2cccc([N+](=O)[O-])c2)ccc1O` stands 23% (inactive); under `Cc1cccc(NC(=O)COc2ccccc2C)n1`, 32% (inactive); under `COC(=O)c1sccc1-n1cccc1C(=O)C(=O)N1CCCCC1`, 31.2% (inactive).
As to `CCN(CC)S(=O)(=O)c1ccc2nc(COC(=O)c3n[nH]c4ccccc34)[nH]c2c1`, the inhibition was 9.5% (inactive).
Consider `Cc1ccc(CS(=O)(=O)CCC(=O)NC2CC2)cc1`, for which the inhibition was 9.7% (inactive).
Under `NC(=O)C1CCN(C2OC(=O)c3ccccc32)CC1` (stereo unspecified) stands -2% (inactive).
Under `NC(=O)N1CCCC1C(=O)Nc1ccc(Cl)c(Cl)c1` (stereo unspecified) stands 54.3% (active); under `Cc1ccc(-c2ccc(=O)n(CC(=O)NCCCN3CCCCC3)n2)cc1`, 6.9% (inactive).
Under `CCn1c(SCC(=O)Nc2ccc(OC)c(OC)c2)nnc1-c1c[nH]c2ccccc12` stands 42.9% (inactive).
Turning to `CCOc1ccccc1NC(=O)CCN1CCN(S(=O)(=O)c2ccc(OC)cc2)CC1`, the inhibition is 68.5% (active).
Under `Cc1ccc(-n2nc(N)c3c(=O)oc(N(C)C)nc32)cc1` stands 17.8% (inactive).
Consider `COc1ccccc1N1CC(O)=C(c2nc3ccccc3s2)C1=N`, for which the inhibition was 50.8% (active).
For `Nc1ccc(Nc2ccccc2)cc1`, the inhibition is 36.6% (inactive).
For `Cc1ccc(-c2nn(-c3ccccc3)cc2CN(Cc2ccccc2)C(=O)CCC(=O)O)o1` the value was 23.4% (inactive); for `COc1ccc(C(=O)N(Cc2ccc(N(C)C)cc2)C2CCS(=O)(=O)C2)cc1` (stereo unspecified), 8.9% (inactive).
In the case of `CC1CN(c2cc(=O)n(Cc3ccc(F)cc3)c(=O)[nH]2)CC(C)O1` (stereo unspecified), the inhibition was -11% (inactive).
Under `CCOc1cccc(NC(=O)CC#N)c1` stands -5.8% (inactive).
Under `CCCS(=O)(=O)N1CCN(C(=O)c2cccs2)CC1` stands 11% (inactive); under `CCCCNCc1ccc(SC)cc1`, 69.4% (active); under `Cc1ccc(NC(=O)CCNS(=O)(=O)c2ccc3c(c2)oc(=O)n3C)cc1C`, 8% (inactive).
For `N#C/C(=C/c1ccc(Cl)cc1)NC(=O)c1ccccc1` the value was 3.3% (inactive).
`COc1cccc(-c2nc3cc(C)ccc3o2)c1`: the inhibition was 42.7% (inactive).
For `CN1CCCC(OC(=O)COc2ccc(Br)cc2)C1` (stereo unspecified) the value was 27% (inactive); for `CCOC(=O)c1[nH]c2ccccc2c1N=C(C)N(CC)CC`, -9.4% (inactive); for `CN(Cc1nc2ccccc2c(=O)[nH]1)Cc1cc(=O)oc2ccc3ccccc3c12`, 2.9% (inactive).
For `CCOC(=O)C1=C(C)NC(C)=C(C(=O)OCC)C1C1=COCCO1` the value was 88.8% (active); for `O=C1CSC(c2cccc(F)c2)N1c1ccccc1F` (stereo unspecified), 32.9% (inactive).
For `Cc1nc2ccc(C(=O)O)cc2[nH]1` the value was -2.4% (inactive).
Take `O=C(CCc1ccccc1)Nc1ccc(NC(=O)C2CC2)nc1`: the inhibition was 18.9% (inactive).
Under `O=C(CSCc1ccc([N+](=O)[O-])cc1)Nc1cccc(C(=O)Nc2ccccc2C(=O)O)c1` stands 14.5% (inactive); under `CCOC(=O)c1c(C2CC2)csc1NC(=O)CSCc1c(C)noc1C`, 64% (active).
